S2 tox: viability counter-screen for ATXN expression inhibitors. S2 cells (HEK-293 line with an ATXN2-luciferase reporter) viability, CellTiter-Fluor protease fluorescence, 24 h. Potency, µM (titrated, usually from 56.7 µM), usual class: cytotoxic. 400,000 tested, 0.49% active; note: nearly all actives have a fitted effect of over 40% in size
HepG2 tox: HepG2 cytotoxicity, counter-screen for TGF-b inhibitors; HepG2 CAGA-GFP viability, ATP luminescence, 18 h; Potency, µM (doses to about 46.1 µM), for the others: at the top dose activity change, negative = cytotoxicity, most hits filed as cytotoxic; 410,000 tested, 0.76% active; AID 588856
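CellTiter-Glo luminescence gave cytotoxicity after 18 hours at 37 degrees C. The cells were HepG2 CAGA-GFP in 1% FBS DMEM, stimulated with 500 pg/mL TGF-beta after compound addition. %Activity was normalised to no-cell wells (complete cell-killing) and DMSO (no toxicity), and curves were fitted and classified.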
HTT cytoprotect: Huntington cell model cytoprotection by ATP luminescence | PC12 HTT-Q103 induced, cytoprotection, ATP luminescence, 40 h | Potency, µM (doses to about 56.4 µM), for inactives: cytoprotection (ATP increase), actives largely listed as activators | 230,000 tested, 0.14% active | AID 1471; note: % of control where 0% means no effect; nearly all actives have a fitted effect of over 45% in size
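ATP quantification (ATPlite) reports survival of PC12 cells in which tebufenozide, 100 nM final, switches on Htt exon 1 with 103 glutamines linked to GFP; compounds are titrated.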
ATXN2 expr inh: inhibitors of ATXN2 expression; HEK-293 ATXN2-luciferase reporter, luminescence, 24 h; Potency, µM (doses to about 57 µM), for the others: at the highest dose activity change, negative = inhibition, hits mostly inhibitors; 360,000 tested, 0.72% active; note: % is set by controls: 0 for no effect and ±100 for the full control effect; nearly all actives have a fitted effect of over 55% in size
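qHTS (up to 57 uM final) was run with 24 h compound exposure of reporter cells at 37 °C. Each well was multiplexed: SteadyGlo luminescence measured ATXN2-luciferase expression after a fluorogenic Gly-Phe-AFC viability readout (25 uM final).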
HttQ103 aggreg: mutant huntingtin aggregation inhibition; Potency, µM (series often up to 46.1 µM), inactives show top-dose activity change, negative = inhibition, usual class: inhibitors; 220,000 tested, 1.1% active; PC12 HttQ103-GFP aggregates, Acumen cytometry, 40 h; AID 1688; note: % is set by controls: 0 for no effect and ±100 for the full control effect; nearly all actives have a fitted effect of over 60% in size
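PC12/HTTQ103-GFP, ecdysone-inducible; teb 100 nM; cpd qHTS titration; GFP aggregates read on laser cytometer, Ex 488/Em 500-530 nm.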
TGFb SMAD3 inh: inhibitors of TGF-b signaling; AID 588855; 410,000 tested, 1.2% active; Potency, µM (series often up to 46.1 µM), for the others: at the highest dose activity, negative = inhibition, usual class: inhibitors; HepG2 CAGA-GFP TGF-b/SMAD3 reporter, GFP fluorescence, 18 h; TGF-beta stimulated, 500 pg/mL final; note: % is set by controls: 0 for no effect and ±100 for the full control effect; nearly all actives have a fitted effect of over 65% in size
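Per well, imaged GFP fluorescence of HEPG2 CAGA-GFP cells gives the signal; cells get compound, then TGF-beta (500 pg/mL final), 18 h at 37 degrees C; %Activity versus -TGF-beta and +DMSO controls.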
* marks the source's active call; other numbers are inactive results; i = inactive; u = inconclusive; x = no result shown; [ ] = dose if it differs, or a comment. Shown are actives, neighbours in structure and some others; about 2.8% of the full set was active somewhere. Calls come from the whole dose curve; as a rule, active = well fitted curve in the direction sought with a large enough effect; inconclusive = small, poorly fitted or top-dose-only effect, or another doubt; inactive = no such curve, though single readings can be large; an effect the other way counts as inactive or inconclusive. Potency is the fitted concentration of half-maximal effect.

SMILES	S2 tox	HepG2 tox	HTT cytoprotect	ATXN2 expr inh	HttQ103 aggreg	TGFb SMAD3 inh
CC(C)CC(=O)NC(Nc1ccccc1F)C(Cl)(Cl)Cl (stereo unspecified)	i	-24%	-21%	-5%	-27%	3%
Cc1nn(C)c(Cl)c1NC(=O)OCc1ccc(Cl)cc1Cl	u	-11%	-15%	-17%	7.9µM*	u
Cc1ccc(NC(=O)C2CCCN(c3nnc(-n4c(C)ccc4C)s3)C2)cc1Cl (stereo unspecified)	x	-14%	x	x	x	x
CN(C)c1ccc(Cn2ccc3ccccc32)cc1	x	-55%	x	x	x	u
COc1ccc(N=c2scc(-c3ccc(S(=O)(=O)N4CCOCC4)cc3)n2CCCO)cc1	x	x	11%[10 µM]	x	13µM*	x
CCn1c(SCC(=O)OC2CCCCC2)nc2ccccc2c1=O	i	-32%	-3%[10 µM]	-24%	0.63µM*	u
NC(N)=NN=C(c1ccc(F)cc1)c1ccc(C(F)(F)F)cc1	x	-109%	x	u	x	10µM*
COc1cccc(NS(=O)(=O)c2ccc3[nH]c4c(c3c2)CCCCCC4)c1	i	13µM*	x	-23%	x	u
CCCCNC1=CC(=O)C(=O)c2ccccc21	u	7.1µM*	-12%[10 µM]	x	-7%[9.22 µM]	3.5µM*
Cc1cccc(NC(=S)NC(C)(C)CC(C)(C)C)c1	i	-8%	8.9µM*	u	u	u
Cc1cc(S(=O)(=O)NCc2nc(N3CCCC3)c3cc(Cl)ccc3n2)c(C)s1	i	x	x	x	x	x
CCOC(=O)c1ccc(N2C(=O)C=CC2=O)cc1	x	-106%	-96%	u	22µM*	u
O=C(/C=C/c1ccccc1Cl)c1ccc(O)cc1	i	-29%	2%[10 µM]	13%	-9%[9.22 µM]	u
Nc1c(N2CCCC2)cc(Cl)c2nonc12	i	-96%	-23%[0.074 µM]	-20%	-15%	10µM*
CCCCCCNC(=O)O[C@H]1Cn2c(=O)n(CCCCCC)c(=O)n2[C@@H]2CN(S(=O)(=O)c3ccc(C)cc3)C[C@]12O	x	22µM*	x	u	x	u
CCCCOc1cc(NCc2ccccc2)c2ncn(C(C)C)c2c1	u	-54%	x	-39%	x	18µM*
Cc1c(C(=O)N2CCCC(c3ccccc3)C2)sc2ncnc(NCCc3ccccn3)c12 (stereo unspecified)	i	x	x	x	x	x
Clc1ccc2nnnc(-c3ccccc3)c2c1	u	31%	x	15µM*	u	u
Cc1cc2nnc(SCC(=O)OC(C)C)n2c2ccccc12	i	-27%	-95%[10 µM]	15%	4µM*	-17%
O=S(=O)(Cc1cc(Cl)nc(-c2ccncc2)n1)c1ccccc1	i	15%	-14%	-24%	u	9%
COc1ccc(/C=C/c2ccnc3ccccc23)cc1	x	-32%	x	x	x	u
COc1ccc(/C=C/c2cc(C(=O)O)c3ccccc3n2)cc1	i	-20%	-95%[10 µM]	2.2µM*	0%[9.22 µM]	5%
Oc1cc2cc(-c3csc(-c4ccc(F)cc4)n3)ccc2[nH]1	x	-46%	x	x	x	-16%
Cc1ccc(C(=O)CN2C(=O)c3ccccc3S2(=O)=O)cc1	i	-22%	-60%[10 µM]	1µM*	2%[9.22 µM]	2%
Cc1onc(-c2ccccc2Cl)c1C(=O)Nc1nnc(-c2ccc(Cl)cc2Cl)s1	i	4%	24%[10 µM]	1%	35µM*	-17%
SMILES	S2 tox	HepG2 tox	HTT cytoprotect	ATXN2 expr inh	HttQ103 aggreg	TGFb SMAD3 inh
COc1ccccc1Cn1c(CNS(=O)(=O)c2ccc(C(C)C)cc2)nc2cccnc21	x	-13%	x	x	x	u
Cc1ccccc1CN1CCc2nnc(C(C)NC(=O)c3cc(F)ccc3F)n2CC1 (stereo unspecified)	i	x	x	x	x	x
O=C(N/N=C/c1cc([N+](=O)[O-])ccc1O)C1C2CCCCC21 (stereo unspecified)	x	x	1%[10 µM]	x	-3%[9.22 µM]	x
COc1cccc(NC(=S)NNC(=O)C(C)n2nc(C)c([N+](=O)[O-])c2C)c1 (stereo unspecified)	i	-36%	-16%	-6%	-8%	0%
CCc1ccc(NC(=O)c2ccc(CNS(=O)(=O)c3ccc4c(c3)C(C)(C)C(=O)N4C)cc2)cc1	x	-28%	x	x	x	-31%
CCc1ccccc1-n1c(SCC(=O)Nc2ccc(C)cc2)nc2n[nH]c(C)c2c1=N	x	-42%	x	x	x	0%
Cc1ccccc1NC(=O)CNC(=O)c1ccc(C(F)(F)F)cc1	i	-11%	15%[10 µM]	29%	6%	13%
CN(CC(=O)Nc1ccccc1Cl)C(=O)COC(=O)c1ccc([N+](=O)[O-])cc1Cl	i	1%	x	6%	x	u
Cc1ccc(Nc2nc(N)nc(CC#N)n2)cc1	i	-44%	-17%	36%	6.3µM*	13µM*
Cc1coc2ccccc2c1=O	i	x	x	5%	x	x
Cc1ccc(NS(=O)(=O)c2cc([N+](=O)[O-])ccc2NNC(=S)Nc2cc(C)ccc2C)c(C)c1	16µM*	-72%	27%[0.074 µM]	20µM*	u	u
CC(OC(=O)c1ccncc1)C(=O)Nc1cccc([N+](=O)[O-])c1 (stereo unspecified)	i	-1%	-4%	-22%	-7%	-1%
Cc1cc2c(cc1C)N[C@]1(C[C@H]3CCCC(=O)N4CC[C@@H](C1)[C@@H]34)C(=Nc1ccccc1C)N2	x	11%	x	x	x	1%
Cc1ccc(Cn2cc(/C=N/Nc3ccc([N+](=O)[O-])cn3)c3ccccc32)cc1	i	-33%	-16%[10 µM]	-15%	-27%	4.5µM*
O=C(CNC(=O)OCc1ccccc1)NCC(=O)N1CCCC1C(=O)OCc1ccccc1 (stereo unspecified)	i	11µM*	-6%	-12%	-2%	u
CC(C)CCSc1nc(N)c(C#N)cc1C#N	i	-17%	-28%[10 µM]	22%	22µM*	-18%
Cc1ccc(CNc2ncnc3sc(C(=O)N4CCCC(C(N)=O)C4)c(C)c23)o1 (stereo unspecified)	i	x	x	x	x	x
CCCCc1nc2c(c3c1C[C@H](C)OC3)CN(S(=O)(=O)c1ccccc1C(=O)OC)CC2	x	x	-9%[10 µM]	x	x	x
O=C(CCC(=O)NNC(=O)COc1ccccc1)NCc1ccccc1	i	13µM*	22%	-3%	7%	u
C(=N\n1cnnc1)/c1ccc(OCc2ccccc2)cc1	i	-20%	-22%	30%	0%	22%
